Sm TGR block: blocks Schistosoma mansoni thioredoxin glutathione reductase; purified TGR, DTNB reduction, TNB absorbance 405 nm; Potency, µM (highest dose often 114 µM), for the others: at the top dose activity change, negative = inhibition, usual class: inhibitors; actives 3% (n = 360,000); Q962Y6; also: % is scaled to controls: 0 for no effect and ±100 for the full control effect; nearly all actives have a fitted effect of over 60% in size
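Kinetic colorimetric format: TGR-catalysed, NADPH-driven DTNB reduction monitored via TNB absorbance. Enzyme dispensed at 20 nM; compound exposure 15 min at room temperature before reaction start.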
SARS PLpro yeast: SARS-CoV PLP inhibition in yeast; S. cerevisiae expressing SARS-CoV PLpro, growth rescue; Potency, µM (doses to about 32.9 µM), without a hit: at the highest dose activity, positive = growth rescue, usual class: activators; actives 0.19% (n = 330,000); AID 485353; calls by dose curve; also: 0% is about no effect; nearly all actives have a fitted effect of over 55% in size
Pf growth 96h: P. falciparum growth inhibition at 96 hour, primary screen for plastid delayed-death inhibitors | P. falciparum luciferase reporter growth, 96 h | Potency, µM (series often up to 28.7 µM), inactives show at the top dose activity change, negative = inhibition, most hits filed as inhibitors | actives 6.9% (n = 320,000); also: % is scaled to controls: 0 for no effect and ±100 for the full control effect
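Parasite growth measured via integrated firefly luciferase reporter in P. falciparum. Infected erythrocytes at 2% hematocrit, 0.05% parasitemia final were treated 96 hours at 37 C under 5% CO2, and luminescence was read.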
Pf growth 48h: inhibits P. falciparum growth in the first generation, 48 h; AID 504832; Potency, µM (top dose mostly 28.7 µM), for the others: at the highest dose activity change, negative = inhibition, hits mostly inhibitors; P. falciparum luciferase growth in erythrocytes, 48 h; actives 5.9% (n = 310,000); also: % is scaled to controls: 0 for no effect and ±100 for the full control effect
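Read-out is firefly luciferase luminescence from an integrated reporter in P. falciparum, so falling signal marks reduced parasite growth. Infected erythrocytes were at 2% hematocrit and 0.1% parasitemia (final) in Albumax-supplemented RPMI 1640.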
* hit, by the source's call. The list is not random: actives were taken first. Their share in the collection is about 12%. Unless noted, calls follow the shape of the dose curve; as a rule, active = well fitted curve in the direction sought with a large enough effect; inconclusive = small, poorly fitted or top-dose-only effect, or another doubt; inactive = no such curve, though single readings can be large; an effect the other way counts as inactive or inconclusive. Potency is read from the fitted curve at half-maximal effect.

`CCOC(=O)c1nnn(-c2nonc2N)c1-c1ccc(OC)cc1` gave Sm TGR block 0%, SARS PLpro yeast 2%, Pf growth 96h inconclusive and Pf growth 48h 2.1µM*.
CC(=O)Nc1ccc(C(=O)N/C(=C/c2ccccc2)C(=O)NCc2ccco2)cc1 was read as Sm TGR block -21%, SARS PLpro yeast 4%, Pf growth 96h 1% and Pf growth 48h 22%.
Screening Oc1cccc(N2Cc3ccccc3C2)c1 returned Sm TGR block 10µM*, SARS PLpro yeast -3%, Pf growth 96h 22% and Pf growth 48h 6%.
CCOc1ccc2c(c1)C(C)=CC(C)(C)N2C(=O)Nc1ccccc1 was read as Sm TGR block -31%, SARS PLpro yeast 4% and Pf growth 96h 15µM*.
COc1ccccc1N1C(=O)CC(Sc2n[nH]c(-c3cccc(C)c3)n2)C1=O (centres undefined) was read as Sm TGR block 0.63µM*, SARS PLpro yeast -83%, Pf growth 96h 265% and Pf growth 48h 9%.
For CCc1ccc(NC(=O)COC(=O)/C=C/c2ccco2)cc1 the results were SARS PLpro yeast -22%.
`Cc1cccc(N2C(=O)C(CC(=O)Nc3ccc(F)cc3)N(C3CCCC3)C2=O)c1` (centres undefined) gave Sm TGR block -3%.
Screening Cc1cccc(NS(=O)(=O)c2ccc3oc(=O)c4ncn(C)c4c3c2)c1C returned Sm TGR block -1%.
C/C(=N\NC(=O)c1nnn(-c2nonc2N)c1-c1cccs1)c1ccc(O)cc1 was read as Sm TGR block -5%, SARS PLpro yeast 18%, Pf growth 96h 12µM* and Pf growth 48h 12µM*.
Screening CC(C)[C@]1(c2ccccc2)ON(c2ccccc2C(F)(F)F)C1=O returned Sm TGR block 6%, SARS PLpro yeast 3%, Pf growth 96h 4.7µM* and Pf growth 48h 1.9µM*.
Screening COc1ccc(OC)c(-c2cc(C(=O)NCCN3CCOCC3)no2)c1 returned Sm TGR block 2%, SARS PLpro yeast 6%, Pf growth 96h inconclusive and Pf growth 48h 27%.
CCc1ccc(S(=O)(=O)Nc2cccc(-c3ccc(N4CCOCC4)nn3)c2)cc1 was read as Sm TGR block 6%.
For CC(=O)N1CC(C)Sc2ccc(S(=O)(=O)NC(C)c3ccccc3)cc21 (centres undefined) the results were Sm TGR block -3%, SARS PLpro yeast -1%, Pf growth 96h 13µM* and Pf growth 48h -3%.
For c1ccc2c(c1)CC1CNCc3cccc(c31)S2 (centres undefined) the results were Sm TGR block -8%, SARS PLpro yeast -15%, Pf growth 96h 10µM* and Pf growth 48h inconclusive.
For COc1ccc(CNC(=O)CCSCc2cccc(Cl)c2)cc1 the results were Sm TGR block -2%, SARS PLpro yeast 15%, Pf growth 96h 77% and Pf growth 48h 1%.
For COc1cc(CCN2C(=O)c3cccc4cccc(c34)C2=O)c(S(=O)(=O)NCCCO)cc1OC the results were Sm TGR block -24%, SARS PLpro yeast -12%, Pf growth 96h 8.3µM* and Pf growth 48h inconclusive.
Cc1cc(F)ccc1NC(=O)c1c(C)oc2c1C1=NCCN1C=N2 was read as Sm TGR block -3%.
Screening C=C1CC2C3CC[C@@]4(OCOC45COCO5)[C@@]3(C)C(O)CC2[C@@]2(C)CCC(=O)C=C12 (some centres undefined) returned Sm TGR block -4%, SARS PLpro yeast -8%, Pf growth 96h 13µM* and Pf growth 48h 10µM*.
Screening Cc1cc(SCC(=O)N2CCN(C(=O)c3ccco3)CC2)c(C)cc1Br returned Sm TGR block inconclusive, SARS PLpro yeast 5%, Pf growth 96h -20% and Pf growth 48h inconclusive.
Screening Cc1ccc(S(=O)(=O)N2CCCC2C(=O)Nc2cc(C)on2)cc1 (centres undefined) returned Sm TGR block -1%, SARS PLpro yeast -6%, Pf growth 96h 26% and Pf growth 48h 4.7µM*.
For CC(C)[C@@]1(c2ccccc2)ON(c2ccccc2C(F)(F)F)C1=O the results were Sm TGR block 4%, SARS PLpro yeast 4%, Pf growth 96h inconclusive and Pf growth 48h 1.7µM*.
CCOCC(=O)N1CCN(c2ccc(F)cc2)CC1 was read as Sm TGR block -1%, SARS PLpro yeast 6%, Pf growth 96h 108% and Pf growth 48h 14%.
Screening Cc1cccc(CSc2nc3ccncc3n2CC(=O)Nc2ccc(C)c(C)c2)c1 returned Sm TGR block 0%, SARS PLpro yeast -1%, Pf growth 96h 3.7µM* and Pf growth 48h 1%.
`O=C(Nc1ccnn1C1CCN(Cc2cccc(OCCO)c2)CC1)C1CCOC1` (centres undefined) gave Sm TGR block -12%, SARS PLpro yeast 2%, Pf growth 96h 5.2µM* and Pf growth 48h -9%.
`Clc1ccc(/C=N/NC(=Nc2ccccc2)c2ccccn2)c(Cl)c1` gave Sm TGR block -7%, SARS PLpro yeast 0%, Pf growth 96h -38% and Pf growth 48h 33%.
Screening CCN(C(=O)Cn1ncc2c1-c1cc(C)ccc1OC2)c1cc(Cl)ccc1OC returned Sm TGR block 1%.
Screening Cc1cc(/C=N/n2cnnc2)c(C)n1-c1ccc(OCc2ccc(Cl)cc2)cc1 returned Sm TGR block 0%, SARS PLpro yeast -30% and Pf growth 96h 12µM*.
Screening CC(C)=C1C2C=CC1C1C(=O)N(c3ccc4c(c3)OCO4)C(=O)C21 (centres undefined) returned Sm TGR block 20µM*, SARS PLpro yeast -118% and Pf growth 48h -12%.
COc1ccc(OCCOc2cccc(C=C3C(=O)NC(=O)NC3=O)c2)cc1 was read as Sm TGR block 11µM*, SARS PLpro yeast 0%, Pf growth 96h 20% and Pf growth 48h 321%.
Screening CCOc1ccc(N2C(=O)/C(=C/c3ccco3)N(C)C2=S)cc1 returned Sm TGR block 50µM*, SARS PLpro yeast 3%, Pf growth 96h 2.1µM* and Pf growth 48h 8%.
CC(=O)NC(Cc1ccccc1)C(=O)N1CCN(C(=S)NCC(C)C)CC1 (centres undefined) was read as Sm TGR block 0%, SARS PLpro yeast 1%, Pf growth 96h 47% and Pf growth 48h 9%.
CCN(CC)C(=O)C1CCCN(C(=O)c2oc3ccc(C)cc3c2C)C1 (centres undefined) was read as Sm TGR block -2%, SARS PLpro yeast -2%, Pf growth 96h 29% and Pf growth 48h 18%.
Cc1ccc(Cn2c(C)c(CNCc3ccc(OC(C)C)cc3)c(C(=O)O)c2C)cc1 was read as Sm TGR block -20%.
`CCOc1ccc(NC(=O)Cn2cnc3c(oc4ccccc43)c2=O)cc1` gave Sm TGR block 1%.
CC1=C(/C=C/C(C)=N\NC(=O)c2ccncc2)C(C)(C)CCC1 was read as Sm TGR block -2%, SARS PLpro yeast 1%, Pf growth 96h 47% and Pf growth 48h 13µM*.

Assay outcomes (PubChem)
